# Results: PMC11006913
# Numbering of substitutions follows the chain as printed.
# How the values were obtained:
# Test in all cases: PBM; 200 nM protein, PBS
# Details in all cases: dsDNA, one strand shown
# HESX1 [1] = molecular target: HESX1 (Homo sapiens, UniProt Q9UBX0 95-180, R165K)
# HESX1 [2] = molecular target: HESX1 (Homo sapiens, UniProt Q9UBX0 95-180)
# HOXB6 [3] = molecular target: HOXB6 (Homo sapiens, UniProt P17509 132-218, K202E)
# HESX1 [4] = molecular target: HESX1 (Homo sapiens, UniProt Q9UBX0 95-180, R109Q)
# Chain of HESX1 (Homo sapiens, UniProt Q9UBX0 95-180, R109Q) (Q9UBX0 95-180 R109Q): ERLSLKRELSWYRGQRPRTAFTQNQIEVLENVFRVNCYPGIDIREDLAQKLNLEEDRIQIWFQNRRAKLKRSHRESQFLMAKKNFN
# HESX1 [5] = molecular target: HESX1 (Homo sapiens, UniProt Q9UBX0 95-180, P111T)
# Chain of HESX1 (Homo sapiens, UniProt Q9UBX0 95-180, P111T) (Q9UBX0 95-180 P111T): as the sequence (Q9UBX0 95-180 R109Q) above, with Q15R, P17T counted along it
# HESX1 [6] = molecular target: HESX1 (Homo sapiens, UniProt Q9UBX0 95-180, F115L)
# Chain of HESX1 (Homo sapiens, UniProt Q9UBX0 95-180, F115L) (Q9UBX0 95-180 F115L): as the sequence (Q9UBX0 95-180 R109Q) above, with Q15R, F21L counted along it
# NKX3-2 [7] = molecular target: NKX3-2 (Homo sapiens, UniProt P78367 192-278, P234S)
# Chain of NKX3-2 (Homo sapiens, UniProt P78367 192-278, P234S) (P78367 192-278 P234S): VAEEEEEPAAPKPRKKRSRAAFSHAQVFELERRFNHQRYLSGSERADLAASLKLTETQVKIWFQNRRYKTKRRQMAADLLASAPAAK
# HOXB6 [8] = molecular target: HOXB6 (Homo sapiens, UniProt P17509 132-218)
# Chain of HOXB6 (Homo sapiens, UniProt P17509 132-218) (P17509 132-218): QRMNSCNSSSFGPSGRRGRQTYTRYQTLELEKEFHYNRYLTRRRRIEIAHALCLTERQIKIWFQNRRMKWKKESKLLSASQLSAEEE
# NKX3-2 [9] = molecular target: NKX3-2 (Homo sapiens, UniProt P78367 192-278)
# Chain of NKX3-2 (Homo sapiens, UniProt P78367 192-278) (P78367 192-278): as the sequence (P78367 192-278 P234S) above, with S43P counted along it
# ALX4 [10] = molecular target: ALX4 (Homo sapiens, UniProt Q9H161 200-286)
# Chain of ALX4 (Homo sapiens, UniProt Q9H161 200-286) (Q9H161 200-286): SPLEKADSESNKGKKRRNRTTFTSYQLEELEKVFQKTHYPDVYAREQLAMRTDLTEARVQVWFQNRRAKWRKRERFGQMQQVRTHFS
# ALX4 [11] = molecular target: ALX4 (Homo sapiens, UniProt Q9H161 200-286, Q225E)
# Chain of ALX4 (Homo sapiens, UniProt Q9H161 200-286, Q225E) (Q9H161 200-286 Q225E): as the sequence (Q9H161 200-286) above, with Q26E counted along it
# PRRX1 [12] = molecular target: PRRX1 (Homo sapiens, UniProt P54821 80-166, F113S)
# Chain of PRRX1 (Homo sapiens, UniProt P54821 80-166, F113S) (P54821 80-166 F113S): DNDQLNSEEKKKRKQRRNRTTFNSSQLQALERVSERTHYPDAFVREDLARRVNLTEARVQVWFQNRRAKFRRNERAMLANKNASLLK
# MSX2 [13] = molecular target: MSX2 (Homo sapiens, UniProt P35548 130-214, R199I)
# Chain of MSX2 (Homo sapiens, UniProt P35548 130-214, R199I) (P35548 130-214 R199I): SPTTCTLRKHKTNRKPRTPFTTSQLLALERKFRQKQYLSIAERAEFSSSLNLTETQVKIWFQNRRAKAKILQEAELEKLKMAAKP
# ALX1 [14] = molecular target: ALX1 (Homo sapiens, UniProt Q15699 118-204, L144V)
# Chain of ALX1 (Homo sapiens, UniProt Q15699 118-204, L144V) (Q15699 118-204 L144V): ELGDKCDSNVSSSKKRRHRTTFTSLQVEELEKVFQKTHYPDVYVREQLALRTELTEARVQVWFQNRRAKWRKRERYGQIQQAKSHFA
# ALX3 [15] = molecular target: ALX3 (Homo sapiens, UniProt O95076 139-225, N203Q)
# Chain of ALX3 (Homo sapiens, UniProt O95076 139-225, N203Q) (O95076 139-225 N203Q): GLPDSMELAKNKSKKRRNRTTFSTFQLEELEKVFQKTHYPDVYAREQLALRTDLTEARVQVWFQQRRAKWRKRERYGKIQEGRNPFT
# SHOX = SHOX (Homo sapiens, UniProt O15266 103-189, R173C)
# Chain of SHOX (O15266 103-189 R173C): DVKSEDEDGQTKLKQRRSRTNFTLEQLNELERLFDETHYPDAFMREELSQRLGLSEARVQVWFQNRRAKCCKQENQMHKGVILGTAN
# ALX1 [16] = molecular target: ALX1 (Homo sapiens, UniProt Q15699 118-204, L144R)
# Chain of ALX1 (Homo sapiens, UniProt Q15699 118-204, L144R) (Q15699 118-204 L144R): as the sequence (Q15699 118-204 L144V) above, with V27R counted along it
# MSX2 [17] = molecular target: MSX2 (Homo sapiens, UniProt P35548 130-214)
# Chain of MSX2 (Homo sapiens, UniProt P35548 130-214) (P35548 130-214): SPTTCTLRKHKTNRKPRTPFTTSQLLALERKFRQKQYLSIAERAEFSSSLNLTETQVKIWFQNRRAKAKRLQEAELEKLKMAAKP
# ALX3 [18] = molecular target: ALX3 (Homo sapiens, UniProt O95076 139-225)
# Chain of ALX3 (Homo sapiens, UniProt O95076 139-225) (O95076 139-225): as the sequence (O95076 139-225 N203Q) above, with Q65N counted along it
# PROP1 [19] = molecular target: PROP1 (Homo sapiens, UniProt O75360 56-141, R99H)
# Chain of PROP1 (Homo sapiens, UniProt O75360 56-141, R99H) (O75360 56-141 R99H): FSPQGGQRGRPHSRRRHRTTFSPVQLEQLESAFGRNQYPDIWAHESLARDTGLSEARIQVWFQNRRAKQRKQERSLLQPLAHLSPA
# ALX3 [20] = molecular target: ALX3 (Homo sapiens, UniProt O95076 139-225, L168Q)
# Chain of ALX3 (Homo sapiens, UniProt O95076 139-225, L168Q) (O95076 139-225 L168Q): as the sequence (O95076 139-225 N203Q) above, with L30Q, Q65N counted along it
# ALX3 [21] = molecular target: ALX3 (Homo sapiens, UniProt O95076 139-225, L168V)
# Chain of ALX3 (Homo sapiens, UniProt O95076 139-225, L168V) (O95076 139-225 L168V): as the sequence (O95076 139-225 N203Q) above, with L30V, Q65N counted along it
# MSX2 [22] = molecular target: MSX2 (Homo sapiens, UniProt P35548 130-214, F161Y)
# Chain of MSX2 (Homo sapiens, UniProt P35548 130-214, F161Y) (P35548 130-214 F161Y): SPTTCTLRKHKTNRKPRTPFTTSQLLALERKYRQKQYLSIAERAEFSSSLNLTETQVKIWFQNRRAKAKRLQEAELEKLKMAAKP
# ALX1 [23] = molecular target: ALX1 (Homo sapiens, UniProt Q15699 118-204)
# Chain of ALX1 (Homo sapiens, UniProt Q15699 118-204) (Q15699 118-204): as the sequence (Q15699 118-204 L144V) above, with V27L counted along it
# ALX3 [24] = molecular target: ALX3 (Homo sapiens, UniProt O95076 139-225, N203S)
# Chain of ALX3 (Homo sapiens, UniProt O95076 139-225, N203S) (O95076 139-225 N203S): as the sequence (O95076 139-225 N203Q) above, with Q65S counted along it
# PRRX1 [25] = molecular target: PRRX1 (Homo sapiens, UniProt P54821 80-166)
# Chain of PRRX1 (Homo sapiens, UniProt P54821 80-166) (P54821 80-166): as the sequence (P54821 80-166 F113S) above, with S34F counted along it
# PAX4 [26] = molecular target: T1, PAX4 (Homo sapiens, UniProt O43316 9-242, R200K)
# T1 sequence: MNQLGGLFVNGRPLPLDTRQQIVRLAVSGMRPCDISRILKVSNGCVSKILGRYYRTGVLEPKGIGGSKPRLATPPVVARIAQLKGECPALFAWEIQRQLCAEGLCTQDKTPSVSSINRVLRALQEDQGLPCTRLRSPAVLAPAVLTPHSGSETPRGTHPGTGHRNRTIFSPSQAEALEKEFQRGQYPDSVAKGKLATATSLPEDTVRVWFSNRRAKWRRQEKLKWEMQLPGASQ
# PAX4 [27] = molecular target: T2, PAX4 (Homo sapiens, UniProt O43316 9-242)
# T2 sequence: T1 sequence with K192R
# PAX4 [28] = molecular target: T3, PAX4 (Homo sapiens, UniProt O43316 9-242, R200Q)
# T3 sequence: T1 sequence with K192Q
# PAX4 [29] = molecular target: T4, PAX4 (Homo sapiens, UniProt O43316 9-242, F177V)
# T4 sequence: T1 sequence with F169V, K192R
# PAX4 [30] = molecular target: T5, PAX4 (Homo sapiens, UniProt O43316 9-242, F177Y)
# T5 sequence: T1 sequence with F169Y, K192R
# PROP1 [31] = molecular target: PROP1 (Homo sapiens, UniProt O75360 56-141)
# Chain of PROP1 (Homo sapiens, UniProt O75360 56-141) (O75360 56-141): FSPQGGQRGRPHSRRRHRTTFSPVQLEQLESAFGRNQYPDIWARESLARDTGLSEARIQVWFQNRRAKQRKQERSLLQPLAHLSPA
# PROP1 [32] = molecular target: PROP1 (Homo sapiens, UniProt O75360 56-141, F88S)
# Chain of PROP1 (Homo sapiens, UniProt O75360 56-141, F88S) (O75360 56-141 F88S): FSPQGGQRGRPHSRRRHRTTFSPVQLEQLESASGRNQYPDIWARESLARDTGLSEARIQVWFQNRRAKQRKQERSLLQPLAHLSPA
# PAX4 [33] = molecular target: T6, PAX4 (Homo sapiens, UniProt O43316 9-242, R227W)
# T6 sequence: T1 sequence with K192R, R219W
# Chain of HESX1 (Homo sapiens, UniProt Q9UBX0 95-180) (Q9UBX0 95-180): as the sequence (Q9UBX0 95-180 R109Q) above, with Q15R counted along it
# Chain of HESX1 (Homo sapiens, UniProt Q9UBX0 95-180, R165K) (Q9UBX0 95-180 R165K): as the sequence (Q9UBX0 95-180 R109Q) above, with Q15R, R71K counted along it
# Chain of HOXB6 (Homo sapiens, UniProt P17509 132-218, K202E) (P17509 132-218 K202E): as the sequence (P17509 132-218) above, with K71E counted along it
sequence,measurement,setting,value
ATTATAGC,binding signal,HESX1 [1],"8.55 upbm affinity estimate (log intensity, higher = more binding, comparable within an allelic series)"
same,binding signal,HESX1 [2],"8.71 upbm affinity estimate (log intensity, higher = more binding, comparable within an allelic series)"
TATGGTAA,binding signal,HESX1 [1],"7.45 upbm affinity estimate (log intensity, higher = more binding, comparable within an allelic series)"
same,binding signal,HESX1 [2],"7.53 upbm affinity estimate (log intensity, higher = more binding, comparable within an allelic series)"
AGAGGACC,binding signal,HESX1 [1],"6.6 upbm affinity estimate (log intensity, higher = more binding, comparable within an allelic series)"
same,binding signal,HOXB6 [3],"9.07 upbm affinity estimate (log intensity, higher = more binding, comparable within an allelic series)"
same,binding signal,HESX1 [2],"6.46 upbm affinity estimate (log intensity, higher = more binding, comparable within an allelic series)"
same,binding signal,HESX1 [4],"6.58 upbm affinity estimate (log intensity, higher = more binding, comparable within an allelic series)"
same,binding signal,HESX1 [5],"6.41 upbm affinity estimate (log intensity, higher = more binding, comparable within an allelic series)"
same,binding signal,HESX1 [6],"6.55 upbm affinity estimate (log intensity, higher = more binding, comparable within an allelic series)"
same,binding signal,NKX3-2 [7],"11.8 upbm affinity estimate (log intensity, higher = more binding, comparable within an allelic series)"
same,binding signal,HOXB6 [8],"8.88 upbm affinity estimate (log intensity, higher = more binding, comparable within an allelic series)"
same,binding signal,NKX3-2 [9],"11.8 upbm affinity estimate (log intensity, higher = more binding, comparable within an allelic series)"
AGGTACCT,binding signal,HESX1 [1],"6.5 upbm affinity estimate (log intensity, higher = more binding, comparable within an allelic series)"
same,binding signal,ALX4 [10],"8.17 upbm affinity estimate (log intensity, higher = more binding, comparable within an allelic series)"
same,binding signal,ALX4 [11],"8.34 upbm affinity estimate (log intensity, higher = more binding, comparable within an allelic series)"
same,binding signal,HESX1 [2],"6.5 upbm affinity estimate (log intensity, higher = more binding, comparable within an allelic series)"
same,binding signal,HESX1 [4],"6.6 upbm affinity estimate (log intensity, higher = more binding, comparable within an allelic series)"
same,binding signal,HESX1 [5],"6.54 upbm affinity estimate (log intensity, higher = more binding, comparable within an allelic series)"
same,binding signal,HESX1 [6],"6.63 upbm affinity estimate (log intensity, higher = more binding, comparable within an allelic series)"
AATTATCG,binding signal,HESX1 [1],"11.5 upbm affinity estimate (log intensity, higher = more binding, comparable within an allelic series)"
same,binding signal,ALX4 [10],"13.7 upbm affinity estimate (log intensity, higher = more binding, comparable within an allelic series)"
same,binding signal,PRRX1 [12],"11 upbm affinity estimate (log intensity, higher = more binding, comparable within an allelic series)"
same,binding signal,ALX4 [11],"12.7 upbm affinity estimate (log intensity, higher = more binding, comparable within an allelic series)"
same,binding signal,HESX1 [2],"11.6 upbm affinity estimate (log intensity, higher = more binding, comparable within an allelic series)"
same,binding signal,MSX2 [13],"12.3 upbm affinity estimate (log intensity, higher = more binding, comparable within an allelic series)"
same,binding signal,ALX1 [14],"11.5 upbm affinity estimate (log intensity, higher = more binding, comparable within an allelic series)"
same,binding signal,ALX3 [15],"8.39 upbm affinity estimate (log intensity, higher = more binding, comparable within an allelic series)"
same,binding signal,SHOX,"9.18 upbm affinity estimate (log intensity, higher = more binding, comparable within an allelic series)"
same,binding signal,ALX1 [16],"11.1 upbm affinity estimate (log intensity, higher = more binding, comparable within an allelic series)"
same,binding signal,MSX2 [17],"13.4 upbm affinity estimate (log intensity, higher = more binding, comparable within an allelic series)"
same,binding signal,ALX3 [18],"12.3 upbm affinity estimate (log intensity, higher = more binding, comparable within an allelic series)"
same,binding signal,HESX1 [4],"8.48 upbm affinity estimate (log intensity, higher = more binding, comparable within an allelic series)"
same,binding signal,PROP1 [19],"10.8 upbm affinity estimate (log intensity, higher = more binding, comparable within an allelic series)"
same,binding signal,ALX3 [20],"10.3 upbm affinity estimate (log intensity, higher = more binding, comparable within an allelic series)"
same,binding signal,HESX1 [5],"10.2 upbm affinity estimate (log intensity, higher = more binding, comparable within an allelic series)"
same,binding signal,ALX3 [21],"9.82 upbm affinity estimate (log intensity, higher = more binding, comparable within an allelic series)"
same,binding signal,MSX2 [22],"13 upbm affinity estimate (log intensity, higher = more binding, comparable within an allelic series)"
same,binding signal,HESX1 [6],"7.49 upbm affinity estimate (log intensity, higher = more binding, comparable within an allelic series)"
same,binding signal,ALX1 [23],"12 upbm affinity estimate (log intensity, higher = more binding, comparable within an allelic series)"
same,binding signal,ALX3 [24],"8.5 upbm affinity estimate (log intensity, higher = more binding, comparable within an allelic series)"
same,binding signal,PRRX1 [25],"13.2 upbm affinity estimate (log intensity, higher = more binding, comparable within an allelic series)"
AATTAACC,binding signal,HESX1 [1],"11.5 upbm affinity estimate (log intensity, higher = more binding, comparable within an allelic series)"
same,binding signal,ALX4 [10],"13.6 upbm affinity estimate (log intensity, higher = more binding, comparable within an allelic series)"
same,binding signal,PAX4 [26],"11.6 upbm affinity estimate (log intensity, higher = more binding, comparable within an allelic series)"
same,binding signal,PRRX1 [12],"11 upbm affinity estimate (log intensity, higher = more binding, comparable within an allelic series)"
same,binding signal,PAX4 [27],"12.1 upbm affinity estimate (log intensity, higher = more binding, comparable within an allelic series)"
same,binding signal,ALX4 [11],"12.7 upbm affinity estimate (log intensity, higher = more binding, comparable within an allelic series)"
same,binding signal,HESX1 [2],"11.5 upbm affinity estimate (log intensity, higher = more binding, comparable within an allelic series)"
same,binding signal,ALX1 [14],"11.3 upbm affinity estimate (log intensity, higher = more binding, comparable within an allelic series)"
same,binding signal,ALX3 [15],"8.33 upbm affinity estimate (log intensity, higher = more binding, comparable within an allelic series)"
same,binding signal,PAX4 [28],"11.9 upbm affinity estimate (log intensity, higher = more binding, comparable within an allelic series)"
same,binding signal,SHOX,"9.27 upbm affinity estimate (log intensity, higher = more binding, comparable within an allelic series)"
same,binding signal,ALX1 [16],"11.2 upbm affinity estimate (log intensity, higher = more binding, comparable within an allelic series)"
same,binding signal,PAX4 [29],"10.4 upbm affinity estimate (log intensity, higher = more binding, comparable within an allelic series)"
same,binding signal,ALX3 [18],"12.3 upbm affinity estimate (log intensity, higher = more binding, comparable within an allelic series)"
same,binding signal,PAX4 [30],"10.8 upbm affinity estimate (log intensity, higher = more binding, comparable within an allelic series)"
same,binding signal,PROP1 [31],"11.1 upbm affinity estimate (log intensity, higher = more binding, comparable within an allelic series)"
same,binding signal,HESX1 [4],"8.77 upbm affinity estimate (log intensity, higher = more binding, comparable within an allelic series)"
same,binding signal,PROP1 [19],"10.7 upbm affinity estimate (log intensity, higher = more binding, comparable within an allelic series)"
same,binding signal,ALX3 [20],"10.3 upbm affinity estimate (log intensity, higher = more binding, comparable within an allelic series)"
same,binding signal,HESX1 [5],"10.3 upbm affinity estimate (log intensity, higher = more binding, comparable within an allelic series)"
same,binding signal,ALX3 [21],"9.89 upbm affinity estimate (log intensity, higher = more binding, comparable within an allelic series)"
same,binding signal,PROP1 [32],"7.52 upbm affinity estimate (log intensity, higher = more binding, comparable within an allelic series)"
same,binding signal,HESX1 [6],"7.7 upbm affinity estimate (log intensity, higher = more binding, comparable within an allelic series)"
same,binding signal,PAX4 [33],"10.8 upbm affinity estimate (log intensity, higher = more binding, comparable within an allelic series)"
same,binding signal,ALX1 [23],"12.1 upbm affinity estimate (log intensity, higher = more binding, comparable within an allelic series)"
same,binding signal,ALX3 [24],"8.5 upbm affinity estimate (log intensity, higher = more binding, comparable within an allelic series)"
same,binding signal,PRRX1 [25],"13.2 upbm affinity estimate (log intensity, higher = more binding, comparable within an allelic series)"
